Data from PubChem BioAssay (NCI).
This is part of a sample that, as a whole, favours compounds with a hit. Of some 79,000 tested, about 15% had one in any assay. Calls of active or inactive are those of the source. Cut-off read from the data, not from the text of the source: active = growth inhibition above about 70%; inactive = the rest. Where a SMILES comes first, the peptide text is derived from it.

What was measured:
[1] = NCI Yeast Anticancer Drug Screen. Data for the rad50 strain (AID 155);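 note: 0% = growth of vehicle-only cultures of the same strain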; details: S. cerevisiae rad50 strain growth inhibition; at 50.0 µM; stronger effect = higher value
Method in brief: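 Yeast carrying a defined DNA repair defect were exposed to test compounds, and growth was compared with vehicle-treated controls to give percent inhibition.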

[2] = NCI Yeast Anticancer Drug Screen. Data for the mec2-1 strain (AID 157); details: S. cerevisiae mec2-1 strain, at 50.0 µM, stronger effect = higher value
Method in brief: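 Using mec2-1 yeast: add compound, measure growth, express inhibition versus vehicle-treated cultures.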

[3] = NCI Yeast Anticancer Drug Screen. Data for the sgs1 mgt1 strain (AID 161);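 note: 0% = growth of cultures given vehicle only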; details: S. cerevisiae sgs1 mgt1 strain, at 50.0 µM, stronger effect = higher value
Method in brief: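 Growth of a repair-deficient yeast mutant was monitored after compound treatment and expressed as inhibition relative to vehicle-treated cultures.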

[4] = NCI Yeast Anticancer Drug Screen. Data for the cln2 rad14 strain (AID 165);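 note: 0% = growth equal to vehicle treated cultures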; details: S. cerevisiae cln2 rad14 strain, at 50.0 µM, stronger effect = higher value
Method in brief: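 Yeast strain cln2 rad14, bearing defects in cell cycle control and DNA repair, serves as the test system; values reflect growth inhibition compared with vehicle.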

[5] = NCI Yeast Anticancer Drug Screen. Data for the bub3 strain (AID 167); details: S. cerevisiae bub3 mutant strain, at 50.0 µM, stronger effect = higher value
Method in brief: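 Compounds were applied to a genetically altered yeast strain carrying a cell-cycle control defect. Growth inhibition was scored against vehicle-treated controls.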

[6] = NCI Yeast Anticancer Drug Screen. Data for the mlh1 rad18 strain (AID 175); details: S. cerevisiae mlh1 rad18 strain growth inhibition; at 50.0 µM; stronger effect = higher value
Method in brief: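 Steps: expose repair-defective yeast to compound; measure growth; express inhibition against vehicle-treated controls.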

Measured: growth inhibition

O=C(O)C1(CC(CCCN2CCCCC2)c2ccccc2)CCCC1 (stereo unspecified)
inactive: [1] -40% | [2] -9.65% | [3] -4.1% | [4] 6.4% | [5] -15.4% | [6] -36.3%

Nc1nnnn1NC(=O)c1ccccc1
inactive: [1] -2.1% | [2] -6.8% | [3] -5.35% | [4] -11.5% | [5] -6% | [6] -11.3%

N#CC1C=CN(Cc2ccccc2)C=C1C(=O)c1ccccc1 (stereo unspecified)
inactive: [1] -1.5% | [2] -3.9% | [3] -5.85% | [4] 2.55% | [5] 7.6% | [6] 5.2%

CN(C)CCCC1(O)c2ccccc2Sc2cc(Cl)ccc21 (stereo unspecified)
inactive: [1] 12.9% | [2] 12.9% | [3] 17.9% | [4] 18.6% | [5] 12.7% | [6] 25.9%

COc1ccc(Cl)cc1NC(=O)Oc1ccc2ccccc2c1
inactive: [1] -5.8% | [2] 29.2% | [3] 12.2% | [4] -12.7% | [5] 27.3% | [6] 38.2%

CC(C(=O)OCc1ccccc1)(c1ccco1)N1C(=O)OC(c2ccccc2)C1c1ccccc1 (stereo unspecified)
inactive: [1] -4.35% | [2] -3.5% | [3] 4.55% | [4] -3.5% | [5] -17.1% | [6] -23.1%

COC(=O)N1C(c2ccccc2)C=CC(c2ccccc2)N1C(=O)OC (stereo unspecified)
inactive: [1] 12.7% | [2] 11.2% | [3] 10.2% | [4] 4.3% | [5] 17% | [6] 18.2%

CN(C)CCCn1c(=O)nc2n(-c3ccccc3)c3ccccc3nc-2c1=O
inactive: [1] 9.3% | [2] 4.5% | [3] -10.4% | [4] 8.75% | [5] 2.35% | [6] -44.5%

COC1/C=C/OC2(C)Oc3c(C)c(O)c4c(O)c(c(/C=N/N(C)c5ccc([N+](=O)[O-])cc5[N+](=O)[O-])c(O)c4c3C2=O)NC(=O)C(C)=C/C=C/C(C)C(O)C(C)C(O)C(C)C(OC(C)=O)C1C (stereo unspecified)
inactive: [1] 10.2% | [2] 55.6% | [3] 31.5% | [4] 63.6% | [5] 40.3% | [6] 56%

c1ccc2c(c1)nc1n2CC2(CS1)CSc1nc3ccccc3n1C2
inactive: [1] -8.65% | [2] 2.1% | [3] -7.15% | [4] -25.8% | [5] -13.4% | [6] -3.1%

CCC[C@H](C)[C@H]1NC(=O)[C@@H](NC(=O)[C@@H](CC(C)C)N(C)C(=O)C2CCCN2C(=O)[C@H](C)O)[C@@H](C)OC(=O)[C@H](CC(C)C)N(C)C(=O)[C@@H]2CCCN2C(=O)[C@H](CC(C)C)NC(=O)[C@@H](C)C(=O)[C@H](C(C)C)OC(=O)C[C@@H]1O (stereo partly specified)
inactive: [1] 21.2% | [2] 9.35% | [3] -5.9% | [4] 26.3% | [5] -20.9% | [6] -54%

CN(C)C(N)=Nc1ncnc2ccccc12
inactive: [1] -14.6% | [2] 15.2% | [3] 0.45% | [4] 15.7% | [5] -5.85% | [6] -1.8%

Nc1cc(C(F)(F)F)ccc1[N+](=O)[O-]
inactive: [1] 14.2% | [2] -10.2% | [3] 8% | [4] -7.25% | [5] 8.85% | [6] 22.4%

CCOC(OCC)C(N)C(=O)O (stereo unspecified)
inactive: [1] 6% | [2] 23.7% | [3] 1.4% | [4] -19.3% | [5] 10.8% | [6] -15%

O=S1(=O)NC2CCC3NS(=O)(=O)NC4CCC(N1)N4S(=O)(=O)N23 (stereo unspecified)
inactive: [1] -3.75% | [2] -17.4% | [3] -4.1% | [4] 6.6% | [5] -0.55% | [6] -8.25%

CC(C)(C)C(=O)Nc1ccc(NS(=O)(=O)c2ccccc2)cc1
inactive: [1] 6.85% | [2] -4.3% | [3] 2.85% | [4] 1.8% | [5] 2.9% | [6] -21.1%

OC1CC2C3CCC(C3)C2C1O (stereo unspecified)
inactive: [1] -11.8% | [2] -6.35% | [3] -10.4% | [4] -7.45% | [5] 9.55% | [6] -2.95%

CCCCCCCCCCCCCC(=O)Oc1ccc2ccccc2c1
inactive: [1] -4.05% | [2] 3.5% | [3] -3.85% | [4] 5.7% | [5] -10.1% | [6] 8.7%

CC(C)(CCN(CC(=O)O)CC(=O)O)[N+](=O)[O-]
inactive: [1] -16.1% | [2] -3.1% | [3] 3.65% | [4] -69.8% | [5] 6.05% | [6] -21.5%

CCOc1c(Cl)cc(Cl)cc1C(c1ccc(Cl)cc1S(=O)(=O)O)c1cc(Cl)cc(Cl)c1OCC
active: [1] 99.2% | [2] 99.3% | [3] 99.6% | [4] 98% | [5] 99% | [6] 99.2%

C[C@@H]1C[C@@H]2C(=O)N(c3ccccc3)C(=O)[C@@H]2c2[nH]c3ccc(Br)cc3c21
inactive: [1] 0.2% | [2] -12.6% | [3] 15.8% | [4] 0.25% | [5] -7.95% | [6] -20.1%

CCC1CN2CCc3cc(OC)c(OC)cc3C2CC12CO2 (stereo unspecified)
inactive: [1] -5.6% | [2] -21.3% | [3] 3.15% | [4] -2.5% | [5] 48.8% | [6] -36.1%

COC(=O)CCC(=O)C(CC(=O)OC)C(=O)CCC(=O)NCCc1ccccc1 (stereo unspecified)
inactive: [1] -30.1% | [2] -21.9% | [3] -41.5% | [4] 2.4% | [5] -24.2% | [6] -31.4%

COc1ccccc1C(=O)N(C)c1ccc(Cl)c(C(=O)OC(C)C)c1
inactive: [1] 30.9% | [2] 24.7% | [3] 46.4% | [4] 37.7% | [5] 44.5% | [6] 6.85%

O.O.O=c1cc(Cl)[nH]c(=O)[nH]1.[NH2-].[NH2-].[Pt+4]
inactive: [1] -21.9% | [2] -18.1% | [3] -2.4% | [4] -47.6% | [5] 2.65% | [6] 35.7%

CC1(C)C=Cc2c(ccc3[nH]c4occc4c(=O)c23)O1
inactive: [1] 23.4% | [2] -21.8% | [3] -16.8% | [4] 14.2% | [5] 11.4% | [6] -0.3%

CCCCC(C)C(C)O (stereo unspecified)
inactive: [1] -28.5% | [2] -62.1% | [3] -24.6% | [4] 11.2% | [5] -33.9% | [6] -0.8%

CC[N+](CC)(CC)CC(=O)c1ccc(Br)cc1
inactive: [1] 18.7% | [2] 12.7% | [3] 13.1% | [4] -0.35% | [5] 25% | [6] 8.2%

CC1CCC(O)(C(C)(C(=O)O)c2ccccc2)CC1 (stereo unspecified)
inactive: [1] -19.7% | [2] -16.8% | [3] -5.65% | [4] -35.6% | [5] -54.8% | [6] -8.45%

O=c1[nH]ncn2nc3ccccc3c12
inactive: [1] 3% | [2] 10.2% | [3] -2.5% | [4] -53.1% | [5] -1.3% | [6] 8.15%

CC(=O)OC1OCCCC1Cl (stereo unspecified)
inactive: [1] -8.95% | [2] -27.9% | [3] -7.75% | [4] -3.2% | [5] -30.8% | [6] 10.3%

CN(C)C1C(=O)C(C(=O)NCN2CCCC2)=C(O)C2(O)C(=O)C3=C(O)c4c(O)cccc4C(C)(O)C3CC12 (stereo unspecified)
inactive: [1] 2.75% | [2] -4.7% | [3] -10.2% | [4] -27.9% | [5] -26.9% | [6] 21.4%

CCOc1c2ccsc2c(OCC)c2ccsc12
inactive: [1] -14.9% | [2] -25.8% | [3] -10.2% | [4] 6.05% | [5] -5.15% | [6] -35.8%

CCCC(O)c1ccccc1 (stereo unspecified)
inactive: [1] 31.2% | [2] 35.8% | [3] -9.65% | [4] 5.3% | [5] 3.7% | [6] 18.9%

C=CCOC(=O)C(C)(C)OC(C)=O
inactive: [1] 13.9% | [2] 5.9% | [3] 10.8% | [4] 3.15% | [5] 2% | [6] -1.85%

Cc1ccc(S(=O)(=O)N/N=C/C(C)(C)C)cc1
inactive: [1] 17.4% | [2] -3.25% | [3] 8.95% | [4] -19% | [5] -6.75% | [6] 16.6%

CCc1nc(N)nc(N)c1-c1ccc(Cl)c([N+](=O)[O-])c1
inactive: [1] 4.35% | [2] 4.95% | [3] -8.35% | [4] -7.1% | [5] -31.1% | [6] -13.6%

OC12CC/C(=N/OCc3ccccc3)CC1c1ccccc12 (stereo unspecified)
inactive: [1] 11.2% | [2] -22.9% | [3] -29.8% | [4] -16% | [5] -36.1% | [6] 0.45%

NCCCCC(NC(=O)C(N)Cc1cnc[nH]1)C(=O)O (stereo not drawn) (H-His-Lys-OH; configuration not given here)
inactive: [1] 4.1% | [2] -5.75% | [3] -4% | [4] 13.3% | [5] 7.55% | [6] -12.2%

CCC(CO)NC(=O)c1cccnc1 (stereo unspecified)
inactive: [1] -13.5% | [2] -8.3% | [3] -2.85% | [4] -19% | [5] -7.6% | [6] 2.25%

O=S1(=O)OCCOS(=O)(=O)C1S(=O)(=O)c1cccc2ccccc12
inactive: [1] -19.2% | [2] -5.95% | [3] 12.8% | [4] -8.7% | [5] -2.95% | [6] 27%
